Experimental data published in PubChem BioAssay (NCATS).
Values joined by “and” are separate entries in the source; they are usually repeats but may differ in a detail not shown here. Identical values can stand only once. Unmarked numbers belong to inactive results. Records with an inconclusive call do not appear. Entries that show only a call come without a potency. Active and inactive are the calls of the source. Unless noted, calls come from the whole dose curve; as a rule, active = well fitted curve in the direction sought with a large enough effect; inconclusive = small, poorly fitted or top-dose-only effect, or another doubt; inactive = no such curve, though single readings can be large; an effect the other way counts as inactive or inconclusive.

Assays:
[1] = target: Cytochrome P450 3A4 (Homo sapiens) (UniProt P08684); assay: qHTS Assay for Inhibitors and Substrates of Cytochrome P450 3A4 (AID 884); note: nearly all actives have a fitted effect of over 50% in size; note: potency is the fitted concentration of half-maximal effect
Chain of Cytochrome P450 3A4 (Homo sapiens) (P08684 whole entry, looked up): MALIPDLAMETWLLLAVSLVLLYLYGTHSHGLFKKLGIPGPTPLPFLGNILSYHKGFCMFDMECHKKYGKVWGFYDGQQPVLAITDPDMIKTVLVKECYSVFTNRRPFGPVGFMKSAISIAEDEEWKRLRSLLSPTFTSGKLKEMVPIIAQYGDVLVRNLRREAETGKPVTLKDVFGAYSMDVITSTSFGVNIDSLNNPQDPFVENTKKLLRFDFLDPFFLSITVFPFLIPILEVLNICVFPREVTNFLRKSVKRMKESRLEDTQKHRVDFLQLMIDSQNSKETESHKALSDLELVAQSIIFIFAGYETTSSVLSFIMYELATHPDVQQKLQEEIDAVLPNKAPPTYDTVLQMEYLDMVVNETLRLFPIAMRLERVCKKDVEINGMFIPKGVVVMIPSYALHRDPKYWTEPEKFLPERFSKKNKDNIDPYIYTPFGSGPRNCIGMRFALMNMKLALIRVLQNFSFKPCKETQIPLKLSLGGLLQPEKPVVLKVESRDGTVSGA
How it was run: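 Luminescent readout of luciferin produced by CYP3A4 (20 nM) dealkylation of Luciferin-PPXE, 25 uM (its KM). NADPH-driven reaction ran 60 min at RT after 10 min compound preincubation; data scaled to 57 uM ketoconazole as 100% inhibition.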

[2] = MultiTox-Fluor Cytotoxicity Assay - LYMP1-001 - Live Cells (AID 947)
[3] = MultiTox-Fluor Cytotoxicity Assay - LYMP1-002 - Dead Cells (AID 960); note: nearly all actives have a fitted effect of over 60% in size
How it was run: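 Dead-cell fluorescence (Ex/Em 485/520) after 16 h compound exposure at 37 C of LYMP1-002 lymphoblastoid cells in complete medium; AC50 by Hill equation, with data scaled between DMSO and 15 uM tetraoctylammonium bromide.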

[4] = Cell Viability - LYMP2-009 (AID 968);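 note: series mostly up to about 92 µM; cells exposed to compound for 24 h at 37 °C; nearly all actives have a fitted effect of over 55% in size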
[5] = Cell Viability - LYMP2-012 (AID 982);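 note: cellular ATP by luciferase luminescence where a drop means cytotoxicity; cells exposed to compound for one day before reading; nearly all actives have a fitted effect of over 55% in size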
[6] = target: Estrogen receptor (Homo sapiens) (UniProt P03372); assay: qHTS assay for small molecule antagonists of estrogen receptor alpha signaling (AID 588513; active = well fitted curve in the direction sought with a large enough effect in the signal ratio, with a control signal flat, not every such curve was filed as active; the % refers to the signal ratio)
Chain of Estrogen receptor (Homo sapiens) (P03372 whole entry, looked up): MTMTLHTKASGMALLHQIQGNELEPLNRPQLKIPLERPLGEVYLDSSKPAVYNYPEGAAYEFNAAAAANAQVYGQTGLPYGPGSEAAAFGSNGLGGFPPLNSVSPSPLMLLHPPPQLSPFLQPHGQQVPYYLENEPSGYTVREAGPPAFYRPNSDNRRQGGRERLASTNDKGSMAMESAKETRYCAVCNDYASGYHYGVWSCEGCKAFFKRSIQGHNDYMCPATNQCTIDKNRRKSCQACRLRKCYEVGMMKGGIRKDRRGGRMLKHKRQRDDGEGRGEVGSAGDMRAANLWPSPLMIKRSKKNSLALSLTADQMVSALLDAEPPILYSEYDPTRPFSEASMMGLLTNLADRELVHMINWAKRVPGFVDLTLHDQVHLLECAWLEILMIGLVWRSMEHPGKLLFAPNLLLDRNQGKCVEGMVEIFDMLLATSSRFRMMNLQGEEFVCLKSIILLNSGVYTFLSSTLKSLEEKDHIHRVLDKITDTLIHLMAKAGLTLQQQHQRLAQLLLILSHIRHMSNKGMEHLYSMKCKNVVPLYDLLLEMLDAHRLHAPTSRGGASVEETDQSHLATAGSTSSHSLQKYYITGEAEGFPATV
How it was run: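 Beta-lactamase reporter, antagonist mode, HEK 293 GripTite cells; 0.5nM E2 stimulus, 18 h, 37 C; CCF4 dye 2 h RT; fluorescence. IC50 and efficacy from Hill fits, normalized to E2 and DMSO.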

[7] = target: Estrogen receptor (Homo sapiens) (UniProt P03372); assay: qHTS assay for small molecule agonists of estrogen receptor alpha signaling (AID 588514; calls by dose curve; note: nearly all actives have a fitted effect of over 70% in size)
How it was run: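 EC50 and efficacy came from Hill fits of beta-lactamase reporter signal (CCF4 dye, 2 h at room temperature) scaled between DMSO and 20 nM 17-beta-estradiol. Agonist mode: HEK293 ER-alpha-UAS-bla cells in charcoal/dextran-stripped serum medium, 18 h compound exposure at 37 C.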

[8] = target: Glucocorticoid receptor (Homo sapiens) (UniProt P04150); assay: qHTS assay for small molecule antagonists of glucocorticoid receptor signaling (AID 588533; active = well fitted inhibition curve with a large enough effect in the signal ratio, with a control signal flat, not every such curve was filed as active; the % refers to the signal ratio;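 note: cells stimulated with 2 nM dexamethasone as agonist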)
Chain of Glucocorticoid receptor (Homo sapiens) (P04150 whole entry, looked up): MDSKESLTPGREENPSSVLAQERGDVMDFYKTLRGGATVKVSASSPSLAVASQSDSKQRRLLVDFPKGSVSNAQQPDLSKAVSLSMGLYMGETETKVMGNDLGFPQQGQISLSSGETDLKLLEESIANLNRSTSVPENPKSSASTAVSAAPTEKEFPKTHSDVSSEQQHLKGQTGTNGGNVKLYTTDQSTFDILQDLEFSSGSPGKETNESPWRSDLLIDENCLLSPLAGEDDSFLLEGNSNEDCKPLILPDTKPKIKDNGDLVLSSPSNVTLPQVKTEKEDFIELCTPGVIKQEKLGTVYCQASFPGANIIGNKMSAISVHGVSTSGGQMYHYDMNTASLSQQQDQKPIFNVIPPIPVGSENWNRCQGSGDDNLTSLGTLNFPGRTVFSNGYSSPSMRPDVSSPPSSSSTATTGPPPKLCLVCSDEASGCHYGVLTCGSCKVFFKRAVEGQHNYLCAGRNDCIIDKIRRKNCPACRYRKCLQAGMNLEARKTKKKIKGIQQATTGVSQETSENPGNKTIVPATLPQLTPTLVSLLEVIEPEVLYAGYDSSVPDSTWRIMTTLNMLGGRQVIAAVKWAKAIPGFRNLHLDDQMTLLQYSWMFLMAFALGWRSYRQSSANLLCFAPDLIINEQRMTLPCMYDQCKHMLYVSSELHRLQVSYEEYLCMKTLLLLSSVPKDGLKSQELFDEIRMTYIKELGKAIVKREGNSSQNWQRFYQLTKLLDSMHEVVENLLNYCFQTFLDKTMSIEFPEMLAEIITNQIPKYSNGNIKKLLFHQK
How it was run: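 Antagonist-mode qHTS: compound titrations added to GRE-bla HeLa cells, then dexamethasone 2 nM final; 18 h, 37 C. CCF4 FRET fluorescence normalized to dexamethasone and DMSO; IC50 from Hill fit.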

[9] = target: Peroxisome proliferator-activated receptor delta (Homo sapiens) (UniProt Q03181); assay: qHTS assay for small molecule agonists of peroxisome proliferator-activated receptor delta signaling (AID 588534; calls by dose curve)
Chain of Peroxisome proliferator-activated receptor delta (Homo sapiens) (Q03181 whole entry, looked up): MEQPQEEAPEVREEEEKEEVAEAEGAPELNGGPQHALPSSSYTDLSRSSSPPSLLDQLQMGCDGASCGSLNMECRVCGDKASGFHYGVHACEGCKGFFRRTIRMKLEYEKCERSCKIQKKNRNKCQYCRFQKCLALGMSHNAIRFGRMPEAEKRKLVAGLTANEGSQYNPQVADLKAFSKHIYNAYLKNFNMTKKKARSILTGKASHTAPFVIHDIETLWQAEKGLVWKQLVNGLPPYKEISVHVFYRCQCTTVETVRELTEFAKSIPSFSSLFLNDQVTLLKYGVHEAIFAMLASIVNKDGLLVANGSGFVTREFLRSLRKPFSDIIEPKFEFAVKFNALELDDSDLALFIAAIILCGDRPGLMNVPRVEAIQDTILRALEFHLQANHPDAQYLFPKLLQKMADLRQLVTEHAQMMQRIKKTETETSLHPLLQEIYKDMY
How it was run: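 Agonist-mode beta-lactamase reporter readout (CCF4 dye, 2 h at RT) after 18 h at 37 °C exposure to a titration; Hill-equation fitting gave EC50 and maximal response.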

[10] = target: Vitamin D3 receptor (Homo sapiens) (UniProt P11473); assay: qHTS assay for small molecule antagonists of vitamin D receptor signaling (AID 588541; calls by dose curve;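 note: receptor activated by calcitriol during compound treatment; series mostly up to about 77 µM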)
Chain of Vitamin D3 receptor (Homo sapiens) (P11473 whole entry, looked up): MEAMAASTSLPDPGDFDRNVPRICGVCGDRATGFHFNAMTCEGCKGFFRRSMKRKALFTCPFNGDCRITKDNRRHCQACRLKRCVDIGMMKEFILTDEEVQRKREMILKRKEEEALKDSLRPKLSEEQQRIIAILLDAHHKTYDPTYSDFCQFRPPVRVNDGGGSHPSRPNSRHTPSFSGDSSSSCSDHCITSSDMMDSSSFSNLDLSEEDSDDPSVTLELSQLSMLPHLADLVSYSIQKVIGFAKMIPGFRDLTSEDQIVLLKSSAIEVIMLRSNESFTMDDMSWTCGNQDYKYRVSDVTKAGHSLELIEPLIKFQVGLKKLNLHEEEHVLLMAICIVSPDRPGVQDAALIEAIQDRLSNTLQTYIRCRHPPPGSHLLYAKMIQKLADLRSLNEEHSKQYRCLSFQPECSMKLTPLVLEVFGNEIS
How it was run: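 VDR-UAS-bla HEK293T cells (2000/well, 2% charcoal-stripped FBS) were treated with titrated compounds plus 1-alpha,25-dihydroxyvitamin D3 (50 nM or 3 nM final) for 16 h at 37 C. CCF4 beta-lactamase fluorescence was read; Hill fits gave IC50.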

[11] = target: Vitamin D3 receptor (Homo sapiens) (UniProt P11473); assay: qHTS assay for small molecule agonists of vitamin D receptor signaling (AID 588543; calls by dose curve)
How it was run: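 β-lactamase reporter, VDR-UAS-bla HEK293T, agonist mode. Cells plated 5 h at 37 °C, compound titration 16 h at 37 °C, CCF4 dye 2 h RT, ratio 460/530 nm. Hill fit → EC50, efficacy vs 50 nM 1α,25-(OH)2D3.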

[12] = target: Voltage-gated inwardly rectifying potassium channel KCNH2 (Homo sapiens) (UniProt Q12809); assay: qHTS Assay for Small Molecule Inhibitors of the Human hERG Channel Activity (AID 588834);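 note: lower thallium flux fluorescence means stronger hERG block; nearly all actives have a fitted effect of over 50% in size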; note: potency is the fitted concentration of half-maximal effect
Chain of Voltage-gated inwardly rectifying potassium channel KCNH2 (Homo sapiens) (Q12809 whole entry, looked up): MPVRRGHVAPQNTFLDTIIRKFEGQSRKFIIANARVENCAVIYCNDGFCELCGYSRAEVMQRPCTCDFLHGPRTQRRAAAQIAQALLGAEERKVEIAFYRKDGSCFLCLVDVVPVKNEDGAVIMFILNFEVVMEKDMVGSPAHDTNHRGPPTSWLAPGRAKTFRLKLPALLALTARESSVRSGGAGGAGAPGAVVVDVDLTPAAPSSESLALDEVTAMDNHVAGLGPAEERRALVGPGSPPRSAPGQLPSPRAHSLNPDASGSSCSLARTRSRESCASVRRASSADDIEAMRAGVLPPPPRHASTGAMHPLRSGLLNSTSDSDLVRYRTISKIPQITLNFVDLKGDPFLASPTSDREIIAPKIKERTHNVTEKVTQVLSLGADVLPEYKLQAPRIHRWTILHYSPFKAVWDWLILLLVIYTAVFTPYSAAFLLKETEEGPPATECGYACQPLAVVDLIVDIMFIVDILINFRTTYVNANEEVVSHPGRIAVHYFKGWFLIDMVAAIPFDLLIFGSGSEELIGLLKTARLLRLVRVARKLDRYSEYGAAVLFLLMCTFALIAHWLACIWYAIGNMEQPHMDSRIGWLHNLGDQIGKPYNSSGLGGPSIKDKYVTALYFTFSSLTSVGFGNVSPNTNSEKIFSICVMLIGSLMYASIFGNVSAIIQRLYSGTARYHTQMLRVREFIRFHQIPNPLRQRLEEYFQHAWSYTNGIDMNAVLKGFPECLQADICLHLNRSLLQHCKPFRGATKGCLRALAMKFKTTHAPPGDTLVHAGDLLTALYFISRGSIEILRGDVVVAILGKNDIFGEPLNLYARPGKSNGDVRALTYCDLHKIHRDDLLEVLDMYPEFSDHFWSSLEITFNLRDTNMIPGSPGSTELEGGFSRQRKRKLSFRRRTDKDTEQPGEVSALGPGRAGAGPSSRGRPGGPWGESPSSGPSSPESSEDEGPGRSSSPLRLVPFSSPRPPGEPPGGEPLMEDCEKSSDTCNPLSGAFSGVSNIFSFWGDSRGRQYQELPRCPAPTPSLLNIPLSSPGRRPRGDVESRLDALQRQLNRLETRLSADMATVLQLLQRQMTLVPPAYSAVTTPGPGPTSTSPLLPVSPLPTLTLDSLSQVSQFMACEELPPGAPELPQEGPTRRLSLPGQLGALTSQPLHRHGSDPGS
How it was run: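 Thallium-flux (FluxOR) read-out on FDSS: fluorescence read 10 s before and 2 min after stimulation buffer. hERG-BacMam-transduced U2OS cells, compound exposure about 10 min. AC50 by standard Hill equation.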

[13] = qHTS assay for small molecule activators of the p53 signaling pathway (AID 651743; active = well fitted activation curve with a large enough effect in the signal ratio, not every such curve was filed as active; the % refers to the signal ratio; note: series mostly up to about 92 µM); conditions: HCT-116 p53RE-bla, beta-lactamase FRET ratio, 16 h; activation: stronger effect = higher value
How it was run: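 Agonist-mode quantitative HTS in HCT-116 cells carrying a p53-response-element beta-lactamase reporter; 16 h compound treatment at 37 C, then FRET substrate loading for 2 h at room temperature and fluorescence read.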

[14] = qHTS assay for small molecule disruptors of the mitochondrial membrane potential - 1 hr assay (AID 651754; calls by dose curve; note: nearly all actives have a fitted effect of over 35% in size)
How it was run: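 Mitochondrial potential in living HepG2 cells after 1 hr compound treatment at 37C was read with Mito-MPS dye added for a further 30 min. Red aggregate and green monomer fluorescence were measured; loss of potential leaves dye as cytoplasmic monomers.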

[15] = qHTS assay for environmental chemicals that activate the Aryl hydrocarbon Receptor (AhR) signaling pathway (AID 651777); conditions: 1A2-DRE human hepatoma cells, luciferase, 24 h; activation: stronger effect = higher value; note: nearly all actives have a fitted effect of over 15% in size
How it was run: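 Luminescence read-out: One-Glo added for 30 min at RT after 24 hr compound treatment (37 C, 5% CO2) of human hepatoma cells expressing a DRE/CYP1A2 promoter–luciferase reporter; increased signal indicates AhR activation.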

[16] = target: Nuclear receptor ROR-gamma (Homo sapiens) (UniProt P51449); assay: qHTS assay for small molecule antagonists of the retinoid-related orphan receptor gamma (ROR-gamma) signaling pathway (AID 651802); note: nearly all actives have a fitted effect of over 60% in size; note: potency is the fitted concentration of half-maximal effect
Chain of Nuclear receptor ROR-gamma (Homo sapiens) (P51449 whole entry, looked up): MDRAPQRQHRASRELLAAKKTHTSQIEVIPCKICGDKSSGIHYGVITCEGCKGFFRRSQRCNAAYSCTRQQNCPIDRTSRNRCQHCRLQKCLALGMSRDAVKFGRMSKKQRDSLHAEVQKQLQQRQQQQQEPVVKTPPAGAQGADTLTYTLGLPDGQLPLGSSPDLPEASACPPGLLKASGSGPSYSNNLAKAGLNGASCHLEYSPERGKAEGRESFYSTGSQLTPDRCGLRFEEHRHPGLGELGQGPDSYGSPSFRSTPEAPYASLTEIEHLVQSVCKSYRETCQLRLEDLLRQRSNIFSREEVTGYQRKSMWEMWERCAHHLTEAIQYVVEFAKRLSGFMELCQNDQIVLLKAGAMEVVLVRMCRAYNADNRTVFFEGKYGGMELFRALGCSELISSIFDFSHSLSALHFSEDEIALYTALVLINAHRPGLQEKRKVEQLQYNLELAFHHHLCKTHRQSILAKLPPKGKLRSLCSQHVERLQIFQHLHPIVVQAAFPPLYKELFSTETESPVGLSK
How it was run: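 Luminescence (One-Glo, 30 min RT) measured 16 h after compound addition and doxycycline induction at 37C. Reporter: RORE-luciferase under TET-inducible ROR-gamma in CHO cells.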

[17] = qHTS assay for small molecule antagonists of the retinoid-related orphan receptor gamma (ROR-gamma) signaling pathway - cell viability counter screen (AID 720652; active = well fitted curve in the direction sought with a large enough effect in the repeat runs; an effect the other way counts as inactive or inconclusive;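 note: CHO reporter cells with doxycycline-induced ROR-gamma expression; series mostly up to about 92 µM; compound exposure lasted 16 hr before ATP read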)
How it was run: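 Cytotoxicity counter screen: intracellular ATP (CellTiter-Glo luminescence) measured in the doxycycline-induced CHO RORE-luciferase reporter line after 16 hr compound exposure at 37 C, 5% CO2.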

[18] = target: Nuclear receptor subfamily 1 group I member 2 (Rattus norvegicus) (UniProt Q9R1A7); assay: qHTS assay for small molecule activators of the rat pregnane X receptor (rPXR) signaling pathway (AID 651751; call rule not given here); conditions: rPXR reporter cells, luciferase (One-Glo), 24 h
Chain of Nuclear receptor subfamily 1 group I member 2 (Rattus norvegicus) (Q9R1A7 whole entry, looked up): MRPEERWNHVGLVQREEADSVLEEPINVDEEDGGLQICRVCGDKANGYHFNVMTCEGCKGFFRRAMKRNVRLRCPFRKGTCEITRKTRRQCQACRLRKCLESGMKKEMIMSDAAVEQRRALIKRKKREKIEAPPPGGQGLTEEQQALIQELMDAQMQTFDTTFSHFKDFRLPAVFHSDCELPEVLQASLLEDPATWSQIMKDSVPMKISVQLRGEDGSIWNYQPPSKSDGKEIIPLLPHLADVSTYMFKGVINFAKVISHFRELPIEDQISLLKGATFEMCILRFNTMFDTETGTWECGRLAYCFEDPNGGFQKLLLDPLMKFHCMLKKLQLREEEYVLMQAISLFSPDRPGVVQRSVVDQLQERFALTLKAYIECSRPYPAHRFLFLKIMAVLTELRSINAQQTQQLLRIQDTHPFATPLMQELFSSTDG

[19] = qHTS assay for small molecule activators of the human pregnane X receptor (PXR) signaling pathway (AID 720659; call rule not given here)
[20] = target: Mitogen-activated protein kinase 10 (Mus musculus) (UniProt Q61831); assay: JNK3 AlphaScreen Assay (AID 530; active = well fitted curve in either direction with a large enough effect, not every such curve was filed as active;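 note: kinase came from lysate of stimulated human HepG2 cells; signal reports phosphorylation of biotinylated GST-cJun 1-79 at Ser73 with 10 µM ATP; series mostly up to about 57 µM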)
How it was run: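 Phosphorylation of biotinylated GST-cJun(1-79) at Ser73 is measured by AlphaScreen proximity luminescence. Enzyme is JNK3 in HepG2 lysates activated with interleukin-1beta and tumor necrosis factor alpha; ATP is 10 uM final.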

Compound: Clc1nc(Cl)nc(Nc2ccccc2Cl)n1
- Potency [1]: inactive
- Potency [2]: inactive
- Potency [3]: inactive
- Potency [4]: inactive
- Potency [5]: inactive
- Potency [6]: inactive
- Potency [7]: inactive
- Potency [8]: inactive
- outcome [9]: inactive
- outcome [10]: inactive
- outcome [11]: inactive
- Potency [12]: inactive
- activation [13]: -1.67% and -3.76%
- Potency [14]: inactive
- activation [15]: 3.35% and 3.56%
- Potency [16]: inactive
- Potency [17]: inactive

Compound: c1cc2c(cc1C1OC[C@@H]3C(c4ccc5c(c4)OCO5)OCC13)OCO2 (some centres not stated)
- Potency [1]: 79.4 nM (active)

Compound: CC1O[C@@H](OC2CC[C@@]3(C=O)C4CC[C@]5(C)C(C6=CC(=O)OC6)CC[C@@]5(O)C4CC[C@]3(O)C2)C(O)C(O)C1O (some centres not stated)
- Potency [1]: inactive

Compound: ClC(Cl)=C(Cl)C(Cl)=C(Cl)Cl
- Potency [1]: inactive
- Potency [2]: inactive
- Potency [3]: inactive
- Potency [6]: inactive
- Potency [7]: inactive
- Potency [8]: inactive
- outcome [9]: inactive
- Potency [12]: inactive
- Potency [14]: inactive
- activation [15]: -0.54% and -2.12%
- Potency [16]: inactive
- Potency [17]: inactive
- max response [18]: 2.24% and -2.02%
- outcome [19]: inactive

Compound: c1ccc(OP(Oc2ccccc2)Oc2ccccc2)cc1
- outcome [20]: inactive
- Potency [1]: inactive
- Potency [2]: inactive
- Potency [3]: inactive
- Potency [4]: inactive
- Potency [5]: inactive
- Potency [6]: inactive
- Potency [7]: inactive
- Potency [8]: inactive
- outcome [10]: inactive
- outcome [11]: inactive
- Potency [12]: inactive
- activation [13]: -2.41% and -6.19%
- Potency [14]: inactive
- activation [15]: 0.234% and -1.88%
- Potency [16]: inactive
- Potency [17]: inactive
- max response [18]: 0.576% and -1.05%
- outcome [19]: inactive

Compound: CC(C)(OO)c1ccccc1
- outcome [20]: inactive
- Potency [1]: inactive
- Potency [3]: inactive
- Potency [6]: inactive
- Potency [8]: inactive
- outcome [9]: inactive
- outcome [10]: inactive
- outcome [11]: inactive
- Potency [12]: inactive
- activation [13]: 0.437% and -4.93%
- Potency [14]: inactive
- activation [15]: 0.536% and 0.232%
- Potency [16]: 42.2 µM (active)
- max response [18]: 7.13% and -0.342%
- outcome [19]: inactive

Compound: CC1=CCCC2C1(C)CCC(C)C2(C)CC/C(C)=C/C[n+]1cn(C)c2c(N)ncnc21 (configuration not stated)
- Potency [1]: 31600 nM (active)

Compound: CCOP(=S)(OCC)Oc1ccc([N+](=O)[O-])cc1
- Potency [1]: 10 µM (active) and 5.01 µM (active)
- Potency [2]: inactive
- Potency [3]: inactive
- Potency [4]: inactive
- Potency [5]: inactive
- Potency [8]: inactive
- outcome [9]: inactive
- Potency [12]: 35.5 µM (active)
- activation [13]: -1.79% and -1.31% and 2.7%
- activation [15]: 8.97%
- Potency [16]: inactive
- Potency [17]: inactive

Compound: N[C@H]1C[C@H]1c1ccccc1
- outcome [20]: inactive

Compound: N#Cc1ccc(CN2CC[C@@]3(CCCNC3)C2)cc1
- outcome [20]: inactive

Compound: NC(=S)Nc1ccccc1
- outcome [20]: inactive
- Potency [1]: inactive
- Potency [2]: inactive
- Potency [3]: inactive
- Potency [4]: inactive
- Potency [5]: inactive
- Potency [6]: inactive
- Potency [7]: inactive
- Potency [8]: inactive
- outcome [9]: inactive
- outcome [10]: inactive
- outcome [11]: inactive
- Potency [12]: inactive
- Potency [14]: inactive
- activation [15]: 0.646% and -0.436% and 0.133%
- Potency [16]: inactive
- Potency [17]: inactive

Compound: C/C=C1\C[N@@+]2(C)CC[C@@]34C(=C(C=O)[C@H]1C[C@H]32)Nc1ccccc14
- outcome [20]: inactive

Compound: [O-][Br+2]([O-])O
- outcome [20]: inactive
- Potency [1]: inactive
- Potency [3]: inactive
- Potency [4]: inactive
- Potency [5]: inactive
- Potency [6]: inactive
- Potency [7]: inactive
- Potency [8]: inactive
- outcome [9]: inactive
- outcome [10]: inactive
- outcome [11]: inactive
- Potency [12]: inactive
- activation [13]: -0.499% and 0.319%
- Potency [14]: inactive
- activation [15]: 0.946% and -0.602%
- Potency [16]: inactive
- Potency [17]: inactive

Compound: C=CC(N)=O
- outcome [20]: inactive
- Potency [2]: inactive
- Potency [3]: inactive
- Potency [4]: inactive
- Potency [5]: inactive
- Potency [6]: inactive
- Potency [8]: inactive
- outcome [9]: inactive
- outcome [10]: inactive
- outcome [11]: inactive
- activation [13]: -1.86% and -1.05% and 3.38%
- Potency [14]: inactive
- activation [15]: 0.655% and -0.766% and 0.336%
- Potency [16]: inactive
- Potency [17]: inactive
- max response [18]: 2.43% and 2.67% and -1.89%
- outcome [19]: inactive

Compound: Brc1ccc(Oc2cc(Br)c(Br)cc2Br)c(Br)c1
- Potency [1]: inactive
- Potency [2]: inactive
- Potency [3]: inactive
- Potency [4]: inactive
- Potency [5]: inactive
- Potency [6]: inactive
- Potency [7]: inactive
- outcome [9]: inactive
- outcome [10]: inactive
- outcome [11]: inactive
- Potency [12]: inactive
- activation [13]: -4.19%
- activation [15]: 5.38% and 0.601% and 5.34%
- Potency [17]: inactive

Compound: Cc1ccc(O)c(C)c1
- Potency [1]: inactive
- Potency [2]: inactive
- Potency [3]: inactive
- Potency [4]: inactive
- Potency [5]: inactive
- Potency [6]: inactive
- Potency [7]: inactive
- Potency [8]: inactive
- outcome [9]: inactive
- Potency [12]: inactive
- activation [13]: -2.98% and 8.45% and 2.43%
- Potency [14]: inactive
- activation [15]: -0.285% and -2.95% and -1.2%
- Potency [16]: inactive
- Potency [17]: inactive
- max response [18]: -2.91% and 1.12% and -5.05%

Compound: CC(O)CCl (configuration not stated)
- outcome [20]: inactive
- Potency [1]: inactive
- Potency [2]: inactive
- Potency [3]: inactive
- Potency [4]: inactive
- Potency [5]: inactive
- Potency [6]: inactive
- Potency [7]: inactive
- Potency [8]: inactive
- outcome [9]: inactive
- outcome [10]: inactive
- outcome [11]: inactive
- Potency [12]: inactive
- Potency [14]: inactive
- activation [15]: 0.217% and 1.37%
- Potency [16]: inactive
- Potency [17]: inactive
- max response [18]: 4.48% and -2.85%
- outcome [19]: inactive

Compound: Clc1cccc(C(Cl)(Cl)Cl)n1
- outcome [20]: inactive
- Potency [2]: inactive
- Potency [4]: inactive
- Potency [5]: inactive
- Potency [6]: inactive
- Potency [7]: inactive
- Potency [12]: inactive
- activation [13]: 0.471% and 1.28%
- Potency [14]: inactive
- activation [15]: -1.44% and -0.611%
- Potency [16]: inactive
- Potency [17]: inactive
- max response [18]: -2.08% and -3.74%
- outcome [19]: inactive
